S2 tox: reduces viability in counter-screen for ATXN expression inhibitors | S2 cells (HEK-293 line with an ATXN2-luciferase reporter) viability, CellTiter-Fluor protease fluorescence, 24 h | AID 651635 | hit rate 0.49% among 400,000 | Potency, µM (series often up to 56.7 µM), hits mostly cytotoxic; note: nearly all actives have a fitted effect of over 40% in size
USP1 inh: inhibitors of human USP1/UAF1 deubiquitinase; O94782; AID 743255; Potency, µM (highest dose often 57.1 µM), hits mostly inhibitors; hit rate 0.23% among 390,000; recombinant USP1/UAF1, Ub-Rhodamine cleavage fluorescence; note: nearly all actives have a fitted effect of over 60% in size
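USP1/UAF1 complex (1 nM) preincubated 15 min at room temperature with compound, then Ub-Rho substrate (150 nM final) added. Kinetic fluorescence at 480/540 nm over 6 reads at 60 s intervals; 50 mM HEPES pH 7.8, 0.5 mM EDTA, 0.1 mg/ml BSA, 1 mM TCEP, 0.01% Tween-20.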
IL1B secr inh: inflammasome signaling inhibition, IL-1 beta readout; AID 743279; THP-1 LPS/ATP IL-1B secretion, AlphaLISA, 16 h; hits give low values; activity change, % at 57.5 µM; hit rate 4.7% among 360,000; in the data active = activity change below about -50%; inconclusive = mostly about -30% to -49%
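THP-1 cells pretreated 1 hr with compounds (up to 57.5 uM final), then stimulated with LPS (250 ng/mL final) plus ATP (1.25 mM final); secreted IL-1B measured by AlphaLISA after 16 hr, decreased signal indicating inhibition.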
USP2a block: inhibitors of human ubiquitin-specific protease USP2a | O75604 | USP2 core, Ub-CHOP2 coupled fluorogenic reporter, 485/531 | Potency, µM (doses to about 38.3 µM), most hits filed as inhibitors | hit rate 0.01% among 330,000 | AID 463254
Target sequence (O75604 whole entry, looked up): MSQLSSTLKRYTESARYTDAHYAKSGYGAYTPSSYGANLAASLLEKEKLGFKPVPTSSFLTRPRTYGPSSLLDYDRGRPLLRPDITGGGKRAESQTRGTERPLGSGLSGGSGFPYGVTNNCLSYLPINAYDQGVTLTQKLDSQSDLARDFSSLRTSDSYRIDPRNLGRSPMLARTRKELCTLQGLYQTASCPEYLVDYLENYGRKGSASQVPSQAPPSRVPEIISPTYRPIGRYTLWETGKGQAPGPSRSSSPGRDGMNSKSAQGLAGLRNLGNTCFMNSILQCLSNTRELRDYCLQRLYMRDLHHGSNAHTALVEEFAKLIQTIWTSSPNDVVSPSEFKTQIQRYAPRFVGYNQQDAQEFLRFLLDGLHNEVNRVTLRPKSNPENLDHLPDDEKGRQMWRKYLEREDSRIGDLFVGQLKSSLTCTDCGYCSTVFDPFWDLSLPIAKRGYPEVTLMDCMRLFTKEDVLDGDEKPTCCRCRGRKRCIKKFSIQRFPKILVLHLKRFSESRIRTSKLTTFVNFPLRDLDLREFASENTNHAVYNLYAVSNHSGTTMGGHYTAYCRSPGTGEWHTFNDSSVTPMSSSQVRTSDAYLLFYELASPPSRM
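Deubiquitinase activity read as fluorescence (485/531 nm) after Ub-CHOP2 cleavage activates the enterokinase reporter on its substrate; USP2 core 10nM, Ub-CHOP2 and substrate 25nM each, 30min compound preincubation then 60min RT; data normalized to NEM, curves fitted.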
ATXN2 expr inh: ATXN2 expression inhibition | HEK-293 ATXN2-luciferase reporter, luminescence, 24 h | Potency, µM (highest dose often 57 µM), hits mostly inhibitors | hit rate 0.72% among 360,000; note: nearly all actives have a fitted effect of over 55% in size
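ATXN2-luciferase reporter cells (luciferase flanked by upstream and downstream ATXN2 gene portions) were treated 24 h at 37 °C with compounds at up to 57 uM. SteadyGlo luminescence gave expression; GF-AFC fluorescence gave viability.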
Numbers stand for hits; ! = not confirmed by another sample. In the library only some 4.8% were active in any assay of this set; here they are far more common. Unless noted, calls come from the whole dose curve; as a rule, active = well fitted curve in the direction sought with a large enough effect; inconclusive = small, poorly fitted or top-dose-only effect, or another doubt; inactive = no such curve, though single readings can be large; an effect the other way counts as inactive or inconclusive.

What do the screens show for `COc1ccc(Cn2c(SCC(=O)NCc3ccc(Cl)cc3)nc3ccsc3c2=O)cc1`?
S2 tox: inactive; USP1 inh: inconclusive; ATXN2 expr inh: inactive

Results for Cc1ccc(C(C(=O)NC2CCCCC2)N(Cc2ccccc2)C(=O)Cc2c[nH]c3ccccc23)o1 (stereo not given) ?
S2 tox: inconclusive; USP1 inh: inactive; IL1B secr inh: inconclusive; USP2a block: inactive; ATXN2 expr inh: inconclusive

What do the screens show for `COc1cccc(C(=O)Nc2ccc(C(=O)NCC3CCCO3)cc2)c1` (stereo not given)?
S2 tox: inactive; USP1 inh: inactive; IL1B secr inh: inactive; ATXN2 expr inh: inactive

Results for CC(NC(=O)Nc1ccc(Cl)cc1)c1ccccc1 (stereo not given) ?
S2 tox: inactive; USP1 inh: inactive; IL1B secr inh: inactive; USP2a block: inactive

What do the screens show for `CCOC(=O)c1cc(-c2ccc(C)cc2)n(CC(=O)Nc2cc(C)ccc2C)c1C`?
S2 tox: inactive; USP1 inh: inactive; ATXN2 expr inh: inactive

What do the screens show for `CCN=C1NN=C(c2cc(C)n(CCc3ccccc3)c2C)CS1`?
S2 tox: inactive; USP1 inh: inactive; IL1B secr inh: inactive; USP2a block: inactive; ATXN2 expr inh: inactive

Results for O=C(CC1NCCc2ccccc21)Nc1ccc(Oc2ccccc2)cc1 (stereo not given) ?
S2 tox: inactive; USP1 inh: inactive; IL1B secr inh: -153.0; USP2a block: inactive; ATXN2 expr inh: inactive

What do the screens show for `COc1ccc(C(C(=O)Nc2ccc3c(c2)OCO3)N(C)C(=O)Cc2c[nH]c3ccccc23)cc1` (stereo not given)?
S2 tox: inactive; USP1 inh: inactive; IL1B secr inh: -58; USP2a block: inactive; ATXN2 expr inh: inactive

Results for COc1cc(C2c3c(-c4ccccc4O)n[nH]c3C(=O)N2Cc2ccco2)cc(OC)c1OC (stereo not given) ?
S2 tox: inconclusive; USP1 inh: inactive; IL1B secr inh: inactive; USP2a block: inactive; ATXN2 expr inh: inactive

Results for CCc1ccc(Cn2c(CNS(=O)(=O)c3ccc4c(c3)CCCC4)nc3cccnc32)cc1 ?
USP1 inh: inactive

How did Cc1ccc(C(=O)Nc2nc(-c3ccco3)c(-c3ccco3)s2)o1 do in these assays?
S2 tox: inactive; USP1 inh: inactive; IL1B secr inh: -57; USP2a block: inactive; ATXN2 expr inh: inactive

What do the screens show for `CCOc1ccccc1NS(=O)(=O)c1ccc2oc(=O)c3ncn(C)c3c2c1`?
S2 tox: inconclusive; USP1 inh: inactive; ATXN2 expr inh: inconclusive

Results for O=c1c2c(nc3c(-c4ccc(Cl)cc4)c[nH]n13)CCCC2 ?
S2 tox: inconclusive; USP1 inh: inactive; IL1B secr inh: inactive; USP2a block: inactive; ATXN2 expr inh: 16µM

Results for CCN=C1NN=C(c2c[nH]c3ccccc23)CS1 ?
S2 tox: inactive; USP1 inh: inactive; IL1B secr inh: -106; USP2a block: inactive; ATXN2 expr inh: inactive

Results for COc1ccc(-n2c(SCC(=O)NCc3ccccc3)nc3n[nH]c(C)c3c2=N)cc1 ?
USP1 inh: inactive

What do the screens show for `Nc1nc2c(c(=O)[nH]1)N(C=O)C(CNc1ccc(C(=O)N[C@@H](CCC(=O)O)C(=O)O)cc1)CN2` (stereo not given in full)?
S2 tox: inactive

Results for Cc1ccc(C(C)C)c(OCCNCCc2ccccc2)c1 ?
S2 tox: inconclusive; USP1 inh: inactive; IL1B secr inh: -91; USP2a block: inactive; ATXN2 expr inh: inactive

What do the screens show for `O=C1NC2c3c(I)sc(I)c3C(=O)C2O1` (stereo not given)?
USP1 inh: inactive; IL1B secr inh: -56; ATXN2 expr inh: inconclusive

What do the screens show for `O=C(C1=C[C@H](c2ccccc2)C[C@H](OCc2ccc(CO)cc2)O1)N1CCN(Cc2ccc3c(c2)OCO3)CC1`?
S2 tox: inconclusive; USP1 inh: inactive; IL1B secr inh: -53; USP2a block: inactive; ATXN2 expr inh: inconclusive

What do the screens show for `O=C(OCN1C(=O)c2ccccc2C1=O)c1cccc(OC(F)F)c1`?
S2 tox: inactive; USP1 inh: inconclusive; IL1B secr inh: inactive; USP2a block: inactive; ATXN2 expr inh: inactive

How did CCN(CC)CCn1c2c(c(SCC(=O)Nc3nccs3)nc1=O)CCCC2 do in these assays?
S2 tox: inactive; USP1 inh: inactive; IL1B secr inh: inactive; USP2a block: inactive; ATXN2 expr inh: inactive

Results for CCCCn1nnnc1C(c1cc2ccccc2o1)N1CCN(c2ccccc2F)CC1 (stereo not given) ?
S2 tox: inactive; IL1B secr inh: inactive; ATXN2 expr inh: inactive

Results for COc1cc(C(=O)NC2CCN(C)CC2)ccc1Nc1ncc2c(n1)N(C1CCCC1)CCC(=O)N2C(C)C ?
S2 tox: 28µM; USP1 inh: inactive; IL1B secr inh: inactive; ATXN2 expr inh: 6.1µM!

How did COc1ccc(NC2=NCC(Cc3ccc(Br)cc3)S2)cc1 (stereo not given) do in these assays?
S2 tox: inconclusive; USP1 inh: inactive; IL1B secr inh: -91; USP2a block: inactive; ATXN2 expr inh: inconclusive

How did COc1cc(/C=C/C(=O)c2c(O)cc(C)oc2=O)cc(OC)c1O do in these assays?
S2 tox: inactive; USP1 inh: inactive; IL1B secr inh: -55; USP2a block: inactive; ATXN2 expr inh: inactive

Results for CNC(=O)c1ccsc1NC(=O)c1ccc2c(c1)CCCC2 ?
S2 tox: inconclusive; USP1 inh: inactive; IL1B secr inh: -55.2; USP2a block: inactive; ATXN2 expr inh: inactive

How did CC(=O)N1CCn2c3c(c4cc(C)ccc42)CCCC31 (stereo not given) do in these assays?
S2 tox: inactive; USP1 inh: inactive; IL1B secr inh: inactive; USP2a block: inactive

Results for CC1COc2ccccc2N1C(=O)c1ccccc1Cl (stereo not given) ?
S2 tox: inactive; USP1 inh: inactive; IL1B secr inh: inactive; USP2a block: inactive; ATXN2 expr inh: inactive

What do the screens show for `CO[C@H]1[C@H](NC(=O)c2ccco2)c2ccccc2C12CCN(Cc1cccn1-c1ccccn1)CC2`?
S2 tox: inactive

Results for CCN(CC)CCn1c2c(c(SCC(=O)Nc3ccc4c(c3)OCO4)nc1=O)CCC2 ?
S2 tox: inactive; USP1 inh: inactive; IL1B secr inh: inactive; USP2a block: inactive; ATXN2 expr inh: inactive

How did S=C(NCCSCc1ccc(Cl)cc1Cl)Nc1ccccc1 do in these assays?
S2 tox: inactive; USP1 inh: inactive; IL1B secr inh: inactive; USP2a block: inactive; ATXN2 expr inh: inactive

Results for O=C(NCc1ccccn1)c1cc(Cl)ccc1OCc1ccccc1 ?
S2 tox: inactive; USP1 inh: inactive; IL1B secr inh: -53.3; USP2a block: inactive; ATXN2 expr inh: inactive

What do the screens show for `CCN(CC)CCCn1c2c(c(SCC(=O)Nc3ccc(OC(F)(F)F)cc3)nc1=O)CCC2`?
S2 tox: inconclusive; USP1 inh: inactive; IL1B secr inh: -69; USP2a block: inactive; ATXN2 expr inh: inactive

How did Oc1ccccc1N1CCN(c2ccc3ccccc3n2)CC1 do in these assays?
S2 tox: inactive; USP1 inh: inconclusive; IL1B secr inh: inconclusive; USP2a block: inactive; ATXN2 expr inh: inactive

What do the screens show for `COc1cccc2c1OCC([C@@H]1C[C@H]3CN(Cc4cccc(Cl)c4)C(=O)[C@]34CCCN14)=C2`?
S2 tox: inconclusive; USP1 inh: inactive; IL1B secr inh: -61; USP2a block: inactive; ATXN2 expr inh: inactive

What do the screens show for `COCCn1c(SCC(=O)c2ccc(C)cc2)nc2cc(C(=O)NC3CCCC3)ccc2c1=O`?
S2 tox: inactive; USP1 inh: inactive; ATXN2 expr inh: inactive

Results for Cn1nnnc1SCCCNCc1ccc(-c2ccc(Br)cc2)o1 ?
S2 tox: inconclusive; USP1 inh: inactive; ATXN2 expr inh: inconclusive
